Laboratory results taken from ChEMBL document CHEMBL2218924, “A broad activity screen in support of a chemogenomic map for kinase signalling research and drug discovery” (Biochem J, 2013).

Assays:
[1] = molecular target: Ribosomal protein S6 kinase beta-1 (Homo sapiens) (UniProt P23443); conditions: at 1 µM
[2] = molecular target: Ribosomal protein S6 kinase beta-1 (Homo sapiens) (UniProt P23443); conditions: at 10 µM
[3] = molecular target: Serine/threonine-protein kinase PAK 2 (Homo sapiens) (UniProt Q13177); conditions: at 1 µM
Serine/threonine-protein kinase PAK 2 (Homo sapiens), sequence (Q13177 whole entry): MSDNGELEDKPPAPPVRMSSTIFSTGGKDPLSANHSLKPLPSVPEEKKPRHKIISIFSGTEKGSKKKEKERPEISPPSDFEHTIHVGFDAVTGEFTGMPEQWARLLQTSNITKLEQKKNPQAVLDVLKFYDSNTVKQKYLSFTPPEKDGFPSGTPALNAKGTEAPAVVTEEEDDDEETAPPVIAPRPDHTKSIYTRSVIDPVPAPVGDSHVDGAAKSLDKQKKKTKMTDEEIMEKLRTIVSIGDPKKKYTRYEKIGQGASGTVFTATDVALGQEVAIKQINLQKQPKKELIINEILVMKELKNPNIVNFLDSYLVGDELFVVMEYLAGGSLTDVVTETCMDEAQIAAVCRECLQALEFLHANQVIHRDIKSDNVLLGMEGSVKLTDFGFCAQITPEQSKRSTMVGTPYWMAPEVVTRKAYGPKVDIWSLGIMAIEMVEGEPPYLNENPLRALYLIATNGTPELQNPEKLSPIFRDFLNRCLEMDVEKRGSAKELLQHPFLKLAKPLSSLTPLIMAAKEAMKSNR

[4] = molecular target: Serine/threonine-protein kinase PAK 2 (Homo sapiens) (UniProt Q13177); conditions: at 10 µM
[5] = molecular target: Serine/threonine-protein kinase Nek6 (Homo sapiens) (UniProt Q9HC98); conditions: at 1 µM
Serine/threonine-protein kinase Nek6 (Homo sapiens), sequence (Q9HC98 whole entry): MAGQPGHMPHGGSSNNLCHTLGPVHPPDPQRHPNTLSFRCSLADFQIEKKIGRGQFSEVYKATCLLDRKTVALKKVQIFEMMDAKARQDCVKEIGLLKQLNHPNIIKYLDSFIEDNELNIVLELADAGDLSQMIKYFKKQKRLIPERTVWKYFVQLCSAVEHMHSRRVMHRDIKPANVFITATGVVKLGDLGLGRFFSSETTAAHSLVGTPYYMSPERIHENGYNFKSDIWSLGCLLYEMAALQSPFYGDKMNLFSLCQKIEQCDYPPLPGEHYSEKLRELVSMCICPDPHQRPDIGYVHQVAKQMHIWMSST

[6] = molecular target: Serine/threonine-protein kinase Nek6 (Homo sapiens) (UniProt Q9HC98); conditions: at 10 µM
[7] = molecular target: Serine/threonine-protein kinase Nek7 (Homo sapiens) (UniProt Q8TDX7); conditions: at 1 µM
Serine/threonine-protein kinase Nek7 (Homo sapiens), sequence (Q8TDX7 whole entry, looked up): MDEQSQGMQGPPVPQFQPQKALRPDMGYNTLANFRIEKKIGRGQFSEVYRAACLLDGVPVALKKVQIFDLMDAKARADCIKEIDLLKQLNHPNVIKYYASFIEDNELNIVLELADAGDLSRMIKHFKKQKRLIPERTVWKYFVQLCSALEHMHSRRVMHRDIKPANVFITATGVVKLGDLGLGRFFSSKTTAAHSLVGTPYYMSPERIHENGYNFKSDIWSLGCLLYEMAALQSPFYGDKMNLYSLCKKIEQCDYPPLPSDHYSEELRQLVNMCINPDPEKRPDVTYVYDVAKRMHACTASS

[8] = molecular target: Serine/threonine-protein kinase Nek7 (Homo sapiens) (UniProt Q8TDX7); conditions: at 10 µM
[9] = molecular target: T1, Serine/threonine-protein kinase NLK (Homo sapiens) (UniProt Q9UBE8); conditions: at 10 µM
T1 sequence (whole entry): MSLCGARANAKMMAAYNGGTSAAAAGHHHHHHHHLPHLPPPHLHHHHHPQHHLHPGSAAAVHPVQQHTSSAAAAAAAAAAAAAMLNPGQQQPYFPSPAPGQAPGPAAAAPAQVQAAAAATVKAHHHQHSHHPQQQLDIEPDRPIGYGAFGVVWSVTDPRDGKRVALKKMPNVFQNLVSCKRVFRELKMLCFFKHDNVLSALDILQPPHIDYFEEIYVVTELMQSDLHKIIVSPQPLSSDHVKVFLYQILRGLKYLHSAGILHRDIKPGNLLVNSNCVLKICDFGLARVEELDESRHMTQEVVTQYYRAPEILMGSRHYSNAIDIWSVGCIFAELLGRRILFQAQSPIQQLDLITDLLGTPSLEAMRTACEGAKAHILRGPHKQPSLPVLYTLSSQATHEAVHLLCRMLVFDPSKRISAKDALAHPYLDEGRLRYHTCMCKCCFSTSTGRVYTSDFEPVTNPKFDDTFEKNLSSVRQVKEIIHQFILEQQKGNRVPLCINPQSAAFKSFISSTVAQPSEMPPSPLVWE

[10] = molecular target: T1, Serine/threonine-protein kinase NLK (Homo sapiens); conditions: at 1 µM

Ribosomal protein S6 kinase beta-1 (Homo sapiens), sequence (P23443 whole entry, looked up): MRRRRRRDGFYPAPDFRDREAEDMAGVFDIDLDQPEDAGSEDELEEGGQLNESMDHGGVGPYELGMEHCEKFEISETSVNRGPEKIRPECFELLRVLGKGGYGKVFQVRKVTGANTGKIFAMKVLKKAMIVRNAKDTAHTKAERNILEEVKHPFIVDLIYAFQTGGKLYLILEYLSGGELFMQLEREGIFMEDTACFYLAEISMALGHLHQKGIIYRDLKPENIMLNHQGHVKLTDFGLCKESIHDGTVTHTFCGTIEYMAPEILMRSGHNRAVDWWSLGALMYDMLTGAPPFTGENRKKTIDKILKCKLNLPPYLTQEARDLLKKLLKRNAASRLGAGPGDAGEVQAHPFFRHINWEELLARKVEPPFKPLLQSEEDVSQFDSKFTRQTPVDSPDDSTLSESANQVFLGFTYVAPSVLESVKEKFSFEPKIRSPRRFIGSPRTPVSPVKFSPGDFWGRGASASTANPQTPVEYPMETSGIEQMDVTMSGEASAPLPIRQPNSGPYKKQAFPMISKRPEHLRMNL

Row | Compound | residual activity [1] | residual activity [2] | residual activity [3] | residual activity [4] | residual activity [5] | residual activity [6] | residual activity [7] | residual activity [8] | residual activity [9] | residual activity [10]
1 | N#CC(C#N)=C(N)/C(C#N)=C/c1ccc(O)cc1 | 66% | 77% | 88% | 97% |  |  |  |  |  | 
2 | CC[n+]1c(/C=C/N(C)c2ccccc2)n(-c2ccccc2)c2ccc(-c3nc4ccccc4s3)cc21 | 130% | 71% | 109% | 81% | 108% (inactive) | 88% | 117% (inactive) | 138% (inactive) | 89% | 
3 | CC#CC(=O)Nc1cc2c(Nc3ccc(F)c(Cl)c3)ncnc2cn1 | 96% | 98% | 82% | 81% | 82% (inactive) | 91% | 94% (inactive) | 100% (inactive) | 79% | 93%
4 | O=C1Nc2cc(Br)ccc2/C1=C1/Nc2ccccc2/C1=N\O | 30% | 29% | 75% | 88% | 108% (inactive) | 106% | 102% (inactive) | 85% (inactive) | 85% | 79%
5 | c1ccc(-c2n[nH]cc2-c2ccnc3ccccc23)nc1 | 72% | 58% | 107% | 88% |  |  |  |  | 27% | 72%
6 | N#Cc1cnc2cnc(NCc3cccnc3)cc2c1Nc1ccc(F)c(Cl)c1 | 1% | -1% | 103% | 90% |  |  |  |  | 89% | 93%
7 | Nc1nc(Nc2ccc(S(N)(=O)=O)cc2)nn1C(=S)Nc1c(F)cccc1F | 14% | 11% | 47% | 7% | 89% (inactive) | 44% |  |  | 3% | 17%
8 | Cc1nc(-c2ccccc2)c(-c2ccncc2)o1 | 83% | 56% | 102% | 101% | 105% (inactive) |  | 107% (inactive) | 106% (inactive) | 48% | 103%
9 | Nc1ccc2ncnc(NCCc3ccc(Oc4ccccc4)cc3)c2c1 | 81% | 51% | 103% | 89% | 105% (inactive) | 120% | 111% (inactive) | 117% (inactive) | 96% | 111%
10 | Cn1cc(/C=C2\C(=O)Nc3ccc(S(N)(=O)=O)cc32)c2ccccc21 | 29% | 11% | 124% | 91% | 100% (inactive) | 112% | 103% (inactive) | 89% (inactive) | 84% | 104%
11 | Cc1cc(Nc2nc(-c3ccccc3)nc3ccccc23)n[nH]1 | 46% | 10% |  | 45% | 105% (inactive) | 105% | 105% (inactive) |  |  | 
12 | Oc1ccc(Nc2nc(-c3ccc(Cl)cc3)cs2)cc1 | 119% | 87% | 105% | 106% | 116% (inactive) | 123% | 110% (inactive) | 106% (inactive) | 74% | 110%
13 | COc1cc2ncnc(N3CCN(C(=O)Nc4ccc(Oc5ccccc5)cc4)CC3)c2cc1OC |  |  | 110% | 86% | 91% (inactive) | 126% | 97% (inactive) | 113% (inactive) | 89% | 88%
14 | O=C1NC(=O)/C(=C/c2ccc3c(c2)OC(F)(F)O3)S1 | 73% | 35% | 104% | 76% | 84% (inactive) | 93% | 100% (inactive) | 97% (inactive) | 84% | 107%
15 | O=C(Nc1cccc(Nc2nccc(Nc3cccc(C(F)(F)F)c3)n2)c1)C1CC1 | 83% | 62% | 116% | 58% | 107% (inactive) | 105% | 103% (inactive) | 104% (inactive) | 39% | 95%
16 | Nc1cccc(-c2cc3c(Oc4cccc(O)c4)ncnc3[nH]2)c1 | 71% | 49% | 105% | 70% |  |  |  |  | 33% | 79%
17 | O=[N+]([O-])c1ccc(-c2nc(-c3ccc(F)cc3)c(-c3ccncc3)[nH]2)cc1 | 122% | 62% | 105% | 101% | 109% (inactive) | 123% | 99% (inactive) | 111% (inactive) | 40% | 31%
18 | CN(C)CCCn1cc(C2=C(c3c[nH]c4ccccc34)C(=O)NC2=O)c2ccccc21 | 11% | 2% | 115% |  |  | 113% | 117% (inactive) | 121% (inactive) | 88% | 127%
19 | CC(=O)c1ccc(N2CCOCC2)cc1O | 55% | 46% | 104% | 97% |  |  | 98% (inactive) |  | 83% | 97%
